Bioassay records: PubChem, several laboratories
PGE2 EP2 inh: inhibitors of human EP2 prostaglandin E2 receptor | P43116 | C6 glioma cells expressing human EP2, cAMP TR-FRET; cells stimulated with saturating PGE2 | inhibition, % at 25 µM | actives 0.52% (n = 260,000) | AID 1422;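 active means percent inhibition above 40 after rounding to a whole number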;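 further: rat C6 glioma host cells with rolipram phosphodiesterase inhibitor present; the protocol text gives 20 µM as final concentration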
Target sequence (P43116 whole entry, looked up): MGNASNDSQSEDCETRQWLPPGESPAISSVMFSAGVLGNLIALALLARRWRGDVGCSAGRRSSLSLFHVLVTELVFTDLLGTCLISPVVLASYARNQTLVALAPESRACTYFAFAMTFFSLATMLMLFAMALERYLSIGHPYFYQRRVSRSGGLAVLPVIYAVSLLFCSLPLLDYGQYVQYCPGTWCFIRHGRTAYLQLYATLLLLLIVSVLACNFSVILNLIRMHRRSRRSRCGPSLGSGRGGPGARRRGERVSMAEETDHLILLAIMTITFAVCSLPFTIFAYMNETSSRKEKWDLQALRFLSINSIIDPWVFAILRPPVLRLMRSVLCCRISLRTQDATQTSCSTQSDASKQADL
CHT inh: inhibitors of human choline transporter CHT; Q9GZV3; CHT-expressing cells, membrane potential dye, choline response; hits give low values; B-score at 10 µM; actives 0.86% (n = 310,000);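 active means B-score over 3 SD under the library average, and starting fluorescence ratio not unusually high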;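 further: choline stimulus applied at its EC90 after an EC20 pre-addition; B-score computed on integrated fluorescence ratio after choline addition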
EP2 modulator: modulators of human EP2 prostaglandin E2 receptor | P43116 | EP2-expressing cells, cAMP HTRF FRET, PGE2 co-stimulation | induction, % at 25 µM | actives 0.83% (n = 260,000);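 active means compounds whose cAMP rise, as percent of the full-agonist control response, exceeds 60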;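 further: rat C6 glioma line stably carrying human EP2 under a CMV promoter; the protocol text gives 20 µM as final concentration; 100% = response of wells given 1 µM PGE2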
CHT PAM: allosteric activators of human choline transporter CHT. CHT-expressing cells, membrane potential dye, choline EC20; hits give high values; LV-AA mutant CHT in HEK293 cells. B-score at 10 µM. actives 0.49% (n = 310,000). AID 488977;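 active means initial fluorescence not abnormally high and integrated response B-score, plate-corrected, over 3 SD above library mean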
CHT inh conf: confirmation of human choline transporter CHT inhibitors; shares compounds with CHT inh; CHT-expressing cells, choline membrane potential dye; LV-to-AA substituted CHT, HEK293 cells; CHT activity remaining % of control (hits give low values), % at 10 µM; actives 70% (n = 2,400); AID 493221;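 active means choline transporter activity left, mean of duplicates at 10 µM, below buffer-only control mean minus 3 SD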;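 further: depolarization triggered by choline at its EC90 following an EC20 pre-addition; 0% = hemicholinium-3 full block and 100% = buffer-only control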
HEK293 MPD ctr: activity in parental HEK293 cells lacking CHT. shares compounds with CHT inh. membrane potential dye, choline response; active = decrease or increase beyond buffer ±3SD. membrane potential ratio readout (active if shifted either direction beyond buffer ±3SD; no single direction) at 10 µM. actives 4% (n = 2,400). AID 493222;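 further: parental cells lack the transporter so any hit is non-specific; ratio is peak minus trough fluorescence over baseline after EC90 choline challenge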
Numbers without * were called inactive; i = inactive; . = no result given. This is a sample that favours compounds with a hit; in the whole collection about 2.1% have one here.

SMILES | PGE2 EP2 inh | CHT inh | EP2 modulator | CHT PAM | CHT inh conf | HEK293 MPD ctr
CCn1c(Cc2ccccc2)nnc1SCc1ccc([N+](=O)[O-])cc1 | 7 | i | -31 | i | . | .
CC(C)Sc1nc2ccc(Br)cc2[nH]1 | 11 | -5.5* | 1 | i | i | i
COC(=O)c1ccc(S(=O)(=O)NCc2ccco2)cc1 | 6 | . | -37 | . | . | .
COCCNC(=O)c1cn(C[C@@H]2CCCN(C(=O)c3oc(C)nc3C)C2)nn1 | 9 | . | -17 | . | . | .
Cc1ccccc1-n1c(SCC(=O)N2CCCCC2C)nnc1-c1cccnc1 (stereo unspecified) | 9 | . | -40 | . | . | .
O=C(Cn1nc(C(F)(F)F)c2c1CCCC2)NC1CCCC1 | 5 | -5.8* | -8 | i | 52%* | i
O=S(=O)(Nc1nc2ccccc2nc1NCC1CCCO1)c1cc(Cl)ccc1Cl (stereo unspecified) | 10 | -5.6* | -6 | i | 45%* | i
COc1ccc(-c2cc(C#N)nc(N3CCN(C)CC3)n2)cc1 | 7 | i | -12 | i | . | .
CCCCCC1C(=O)CCC1CC(=O)OC (stereo unspecified) | 10 | . | 13 | . | . | .
Cc1cccc(NC(=O)Cn2cc(C(=O)C(C)C)c3ccccc32)c1C | 9 | . | -61 | . | . | .
CCc1c(O)nc(SCc2ccccc2)n(C(C)CC)c1=O (stereo unspecified) | 11 | -5.2* | 0 | i | i | i
CCOC(=O)c1cnc2c(Cl)cccc2c1NCCN1CCOCC1 | 2 | -5.8* | -9 | i | i | 2.8*
Cc1ccc(C#CC[N+]2(C)CCCCC2)cc1 | 3 | -6* | 7 | i | 43%* | i
Cc1cccc2c1-c1sc(C(=O)Nc3nccs3)cc1CO2 | 8 | i | 14 | i | . | .
O=C(Nc1ccc(Cl)cc1)Nc1ccc(N2CCC(C(F)(F)F)CC2)nc1 | 4 | -6.1* | 0 | i | i | i
Nc1nc(SCC(=O)Nc2ccc3c(c2)OCO3)n[nH]1 | 6 | -5.1* | 5 | i | i | i
CCNC(=S)Nc1sc2c(c1C(=O)OCC)CCCC2 | 16 | . | 24 | . | . | .
Cc1ccccc1NC(=O)c1ccc(C)c(S(=O)(=O)N2CCN(C)CC2)c1 | . | -5.7* | . | i | 59%* | i
Cc1ccccc1C(=O)NNC(=S)NC(=O)c1ccccc1 | 6 | -8.4* | 2 | i | 47%* | i
Cc1ccc(-n2cc(CN3CCN(c4ccccn4)CC3)c(-c3ccc(F)cc3)n2)cc1 | 1 | i | 17 | i | . | .
Cn1c(CO)nc2ccccc21 | 11 | . | -8 | . | . | .
COc1ccc(N2CCN(C(=O)CSc3nc4[nH]ncc4c(=O)n3-c3ccc(Br)cc3)CC2)cc1 | 7 | i | 3 | i | . | .
O=C(CSc1nc2ccccc2c(=O)n1Cc1ccco1)Nc1ccccc1 | 7 | . | 11 | . | . | .
CN1CCN(S(=O)(=O)c2ccc(NC(=O)C3CCCCC3C(=O)O)cc2)CC1 (stereo unspecified) | 8 | . | -16 | . | . | .
CC1=NOC(=O)/C1=C/c1ccc(O)c(Cl)c1 | . | -8.6* | . | i | 27%* | i
SMILES | PGE2 EP2 inh | CHT inh | EP2 modulator | CHT PAM | CHT inh conf | HEK293 MPD ctr
CCCc1cc(Nc2c(C)n(C)n(-c3ccccc3)c2=O)n2c(nc3ccccc32)c1C#N | 10 | -8* | 0 | i | 38%* | i
Cc1ccccc1CC1(CO)CCCN(Cc2nc(-c3cccs3)oc2C)C1 (stereo unspecified) | 8 | -6.7* | 1 | i | i | i
O=C(CN1C(=O)S/C(=C\c2ccco2)C1=O)CN1C(=O)S/C(=C\c2ccco2)C1=O | 9 | . | 18 | . | . | .
CC1CC2(CCCCC2)N2C(=O)C(=O)c3cccc1c32 (stereo unspecified) | 7 | i | 37 | i | . | .
Cc1ccc(N2CC(C(=O)Nc3ncc([N+](=O)[O-])s3)CC2=O)cc1 (stereo unspecified) | . | -5* | . | i | 50%* | i
Cc1cccc(N(CC(=O)N2CCCCC2)S(C)(=O)=O)c1 | 7 | . | -1 | . | . | .
O=C(c1ccc(Cl)cc1)C1CCN(Cc2ccccc2)CC1 | . | i | . | i | . | .
Cc1cc(C)c(NC(=O)CCCCCNC2CCCCC2)c(C)c1 | . | -5.2* | . | i | 7.1%* | i
Cc1cn([C@H](C(=O)NCCCCCCCCCCC(=O)N2CCN(C(=O)OC(C)(C)C)CC2)[C@@H](C)O)nn1 | . | -6.8* | . | i | 60%* | i
Cc1cccc(NC(=O)C2CCN(S(C)(=O)=O)CC2)c1C | 18 | -5.3* | 19 | i | i | i
CC1CCc2c(sc3nc(SCC(=O)NCc4ccc5c(c4)OCO5)[nH]c(=O)c23)C1 (stereo unspecified) | 1 | . | 5 | . | . | .
CC1=NN(c2cccc(Cl)c2)C(=O)C1 | 9 | i | 26 | i | i | i
Cc1[nH]n(-c2ccc(Cl)cc2)c(=O)c1C(=O)c1ccccc1 | 18 | -11* | 18 | i | i | i
CCOc1ccccc1N1CCN(C(=O)C(F)(F)F)CC1 | 9 | -6.2* | 21 | i | i | i
CC(C)=CC(=O)N1CCC(n2nccc2NC(=O)CCc2ccccc2)CC1 | . | i | . | i | . | .
Cc1nc(C)c(C(=O)N2CCC3(CC2)Nc2ccccc2-n2cccc23)s1 | . | . | -66 | . | . | .
CCOc1ccc(C(=O)C(CCC(CN(C)C)C(=O)c2ccc(OCC)cc2)CN(C)C)cc1 (stereo unspecified) | 4 | . | 8 | . | . | .
O=C(On1c(-c2ccccc2)nc2ccccc2c1=O)c1ccco1 | . | -9.7* | 41 | i | 57%* | i
CC(C)NCC(O)c1ccc(O)c(O)c1 (stereo unspecified) | 12 | -6.4* | 76* | i | 30%* | i
O=C(c1c(O)c2ccccc2oc1=O)C1CCCCC1 | 13 | -7.5* | 19 | i | 58%* | i
CCN(Cc1ccccc1)S(=O)(=O)c1cc(C(=O)NC2CCCCCC2)ccc1OC | 6 | -5.1* | 29 | i | 50%* | i
CCc1cccc(C)c1NC(=O)C1CC(=O)N(c2ccc(OC)cc2)C1 (stereo unspecified) | 12 | . | 8 | . | . | .
CC1=C(C(=O)OCCOc2ccccc2)C(c2ccsc2)NC(=O)N1C (stereo unspecified) | 5 | -6.5* | 15 | i | 50%* | i
CCCN1CCN(c2ncnc3scc(C4COc5ccccc5O4)c23)CC1 (stereo unspecified) | 2 | i | 7 | i | . | .
Cc1ccc(-n2cc(CN3CCN(Cc4nccn4C)CC3)c(-c3ccc(F)cc3)n2)cc1 | 7 | -6.4* | -5 | i | 29%* | i
CC1CCCC(C)N1CCCNC(=O)c1ccc2c(c1)NC(=O)c1ccccc1S2 (stereo unspecified) | . | -5.2* | . | i | 40%* | i
